Sfp inh: qHTS Assay for Inhibitors of Bacillus subtilis Sfp phosphopantetheinyl transferase (PPTase) | Potency, µM, usual class: inhibitors | 4'-phosphopantetheinyl transferase ffp (Bacillus subtilis), Q9F4F7 | Biochemical Sfp PPTase activity, qHTS | 3.5% of 310,000 active;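 also: the enzyme is Sfp with the accession as filed and its product quenches rhodamine fluorescence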
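Sfp 15 nM + cpd, 15 min RT; start w/ rhodamine-CoA 5 uM, BHQ-2-YbbR 12.5 uM (final); 50 mM Hepes pH 7.6, 10 mM MgCl2, 0.01% NP-40, 0.01% BSA; read 525/598 nm at 0 and 30 min.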
BAZ2B inh: qHTS Assay for Inhibitors of BAZ2B; Potency, µM (doses to about 114 µM), most hits filed as inhibitors; AlphaScreen BAZ2B-H3K14Ac peptide displacement; 4.4% of 360,000 active; Bromodomain adjacent to zinc finger domain protein 2B (Homo sapiens), Q9UIF8; also: nearly all actives have a fitted effect of over 60% in size
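Complex of BAZ2B and biotin-H3K14Ac (50 nM apiece) forms over 30 min at RT, then faces library compounds up to 110 uM for another 30 min; AlphaScreen beads added, 20 min dark incubation, luminescence read.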
HP1b chromo inh: HTS for Inhibitors of HP1-beta Chromodomain Interactions with Methylated Histone Tails; Potency, µM (titrated, usually from 114 µM), actives largely listed as inhibitors; 0.56% of 390,000 active; AlphaScreen HP1-beta / biotin-H3K9me3 peptide binding; also: nearly all actives have a fitted effect of over 70% in size
Target sequence (P83916 whole entry, looked up): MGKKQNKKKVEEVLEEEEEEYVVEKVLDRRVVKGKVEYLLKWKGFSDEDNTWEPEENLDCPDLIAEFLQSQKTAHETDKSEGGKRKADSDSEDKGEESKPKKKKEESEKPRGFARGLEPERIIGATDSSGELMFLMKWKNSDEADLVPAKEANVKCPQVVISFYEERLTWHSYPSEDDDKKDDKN
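Compound inhibition of the preformed complex between 50 nM HP1-beta and 50 nM biotinylated H3K9me3 peptide was read by AlphaScreen. Buffer was PBS pH 7.4 with 0.01% Tween-20. Incubations ran 30 min at room temperature, with 10 ug/mL donor/acceptor beads.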
JMJD2A Tudor: qHTS Assay for Inhibitors of JMJD2A-Tudor Domain; Lysine-specific demethylase 4A (Homo sapiens), O75164; Potency, µM (titrated, usually from 114 µM), hits mostly inhibitors; 4.4% of 390,000 active; AlphaScreen JMJD2A-Tudor / H3K4me3 peptide binding; also: nearly all actives have a fitted effect of over 50% in size
G9a inh: qHTS Assay for Inhibitors of Histone Lysine Methyltransferase G9a; Histone-lysine N-methyltransferase EHMT2 (Homo sapiens), Q96KQ7; G9a H3K9 monomethylation, AlphaScreen, 2 h; Potency, µM (top dose mostly 102 µM), usual class: inhibitors; 8.8% of 350,000 active; also: nearly all actives have a fitted effect of over 75% in size
Target sequence (Q96KQ7 913-1193 limits assumed): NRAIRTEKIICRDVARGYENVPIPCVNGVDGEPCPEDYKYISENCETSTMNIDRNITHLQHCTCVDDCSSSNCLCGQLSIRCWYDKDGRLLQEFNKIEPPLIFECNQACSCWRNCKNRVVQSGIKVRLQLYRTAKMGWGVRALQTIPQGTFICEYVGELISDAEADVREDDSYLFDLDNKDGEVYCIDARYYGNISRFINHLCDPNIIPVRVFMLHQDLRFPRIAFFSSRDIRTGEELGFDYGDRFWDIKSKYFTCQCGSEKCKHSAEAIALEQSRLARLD
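G9a (20 nM) preincubated 15 min RT with compounds, then 500 nM biotinylated H3K9 peptide and 20 uM SAM added; 2 h RT reaction. Monomethyl-H3K9 product detected by AlphaScreen with anti-H3K9me1 antibody, streptavidin donor and anti-rabbit IgG acceptor beads.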
Numbers stand for hits; . = inactive; ? = inconclusive; / = no result shown; ! = not confirmed by another sample; [ ] = remark or other dose. A selection: hits, their analogues and other compounds. The true share with any hit is near 12%. Calls follow the shape of the dose curve; as a rule, active = well fitted curve in the direction sought with a large enough effect; inconclusive = small, poorly fitted or top-dose-only effect, or another doubt; inactive = no such curve, though single readings can be large; an effect the other way counts as inactive or inconclusive.

SMILES	Sfp inh	BAZ2B inh	HP1b chromo inh	JMJD2A Tudor	G9a inh
O=[N+]([O-])c1ccc(N/N=C/c2c[nH]c3ccccc23)c(S(=O)(=O)Nc2ccc(Cl)cc2)c1	.	45µM	?	28µM	?
Cc1cccc(NC2=C(NCCO)C(=O)c3ccccc3C2=O)c1	.	20µM	20µM	56.2µM	31.6µM
CN(Cc1ccccc1)C(=O)c1ccccc1Br	.	.	.	.	.
C/C(=N\OCC(=O)OCC(=O)N(Cc1ccccc1)C(C)(C)C)c1ccc2c(c1)OCO2	/	.	.	.	.
O=C(O)c1cc(=O)n(Cc2ccccc2)c(=O)[nH]1	?	?	.	28µM	16µM
COc1ccc(-n2c(=S)[nH]c3ccccc32)cc1	44.7µM	?	.	39.8µM	3.55µM
Cc1ccc(C(c2sc3nc(C)nn3c2O)N2CCN(C(=O)c3ccco3)CC2)cc1 (centres undefined)	.	.	.	.	.
NC(CSCC(=O)O)C(=O)O (centres undefined)	.	/	/	/	.
CCc1ccc(-c2cc(N)n(-c3ccccc3)n2)cc1	.	/	?	?	45µM
CCOc1ccc(CCNC(=O)c2nc(-c3cccc(F)c3)n3c2CCCCC3)cc1OCC	/	18µM	?	50µM	28µM
COc1ccc(NC(=O)COC(=O)C2CCC2)cc1Cl	.	.	.	.	.
CCOc1ccc(C[C@H]2NC(=O)CCSSC[C@@H](C(=O)N3CCC[C@H]3C(=O)N[C@@H](CCCN)C(=O)NCC(N)=O)NC(=O)[C@H](CC(N)=O)NC(=O)[C@H]([C@@H](C)O)NC(=O)[C@H]([C@@H](C)CC)NC2=O)cc1	.	/	/	/	/
Nc1nonc1C(=O)NCCN=Cc1ccccc1O	89.1µM	?	.	.	.[0.0925 µM]
COc1ccccc1-c1sc2cc3c(cc2c1C#CCO)OCO3	/	.	.	.	.[0.501 µM]
CC(=O)Nc1nc(-c2cccs2)cs1	50µM	.	.	.	?
CC(C)(C)C(=O)c1sc2nc(-c3cccs3)cc(C(F)(F)F)c2c1N	22µM	.	.	.	?
CC(Oc1ccccc1)C(=O)NNC(=O)c1ccccn1 (centres undefined)	.	.	.	.	.
Cc1nc(C)c(CCNC(=O)c2ccc(C(F)(F)F)cc2)s1	.	.	.	.	45µM
O=C1CCc2cc(S(=O)(=O)Nc3ccc4c(c3)CCC4)ccc2N1	/	/	/	.	/
Cc1ccc(CC(=O)Nc2ncc([N+](=O)[O-])s2)cc1	.	.	.	.	.
O=C(CN1C(=O)/C(=C2/SC(=S)N(CCS(=O)(=O)O)C2=O)c2ccccc21)Nc1cccc(C(F)(F)F)c1	/	/	10µM	12.6µM	/
CCOC(=O)c1[nH]c(=O)[nH]c1CSc1nc(C)cc(C)n1	.	.	.	.	?
O=C(NCc1nnnn1-c1ccc(F)c(F)c1)c1ccc2c(c1)OCO2	/	.	.	.	.
CCOc1cc(/C=C2/SC(=S)N(Cc3ccccc3)C2=O)ccc1O	.	22µM	?	50µM	45µM
COc1cc(C2CC(=O)N3CN(c4ccccc4C)CSC3=C2C#N)cc(OC)c1OC (centres undefined)	2.8µM	?	/	/	1.4µM
SMILES	Sfp inh	BAZ2B inh	HP1b chromo inh	JMJD2A Tudor	G9a inh
COc1ccccc1NC(=O)CC(C)n1nc(C)cc1C (centres undefined)	/	.	.	.	.
COc1cc(C2C(C#N)=C(N)Oc3c2c(-c2ccccc2)nn3-c2ccccc2)cc(OC)c1OC (centres undefined)	.	45µM	.	?	?
CCCCC(c1nnnn1CCOC)N1CCN(Cc2ccccc2)CC1 (centres undefined)	.	.	.	.	?
CC(NC(=O)c1ccccc1)c1nc2ccccc2n1Cc1ccc(Cl)cc1 (centres undefined)	/	.	.	.	.
Cc1ccc(-c2csc3nc(CSc4nnc(-c5ccc(Cl)cc5)n4C)[nH]c(=O)c23)cc1	.	.	.	.	22.4µM
CCn1c2ccccc2c2nnc(SC3CCOC3=O)nc21 (centres undefined)	/	/	.	.	/
CSc1ccc(/C=N/n2c(COc3ccccc3)n[nH]c2=S)cc1	.	?	?	?	22µM
O=C(CNC(=O)c1cc(Cl)nc2ccccc12)Nc1ccccc1Br	/	.	.	.	.
CCN(CCCNC(=O)CN1C(=O)COc2ccccc21)c1cccc(C)c1	.	?	.	?	22.4µM
COc1ccc(N2CCN(c3ccc(NC(=O)/C=C\C(=O)O)cc3)CC2)cc1	.	?	.	.	45µM
COC(=O)C1=C(C)Nc2[nH]c(=S)[nH]c(=O)c2C1c1ccc(OC)cc1 (centres undefined)	40µM	?	.	?	8.9µM
CCc1cccc2c(-c3ccccc3)c3c(nc12)OCC3	.	/	/	/	/
